Our source for the z-score values is PubChem BioAssay AID1508600 (Functional Genomics Laboratory (NCATS/FGL), 2020).

The campaign covered roughly 53,000 sequences. About 3,700 (7%) were called active. This is one part of a sample in which actives are shown more often than they occur.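 How the source made its calls: active means gene knockdowns whose robust z-score for IL-1 alpha signal is at least 2 or at most -2, so actives lie on both sides; inactive means the rest.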

This experiment can be described thus: Components of the Cytosolic LPS Sensing Pathway: Gene Identification via Genome-wide siRNA Screen.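 Further: robust z of the log signal after scaling to non-targeting control siRNA wells of the plate.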 The settings on record: RAW264.7 macrophages, IL-1a HTRF, actives lie on both sides, screened at 100 nM (by protocol), cells primed 5 h with Pam3CSK4 first. Put shortly:
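Supernatant IL-1a by HTRF from RAW264.7 cells primed with Pam3CSK4 (5 hours) and transfected with LipidA (24 hour) after 48h siRNA knockdown at 100 nM; cell viability checked with CellTiter-Glo.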
(In general: TR-FRET usually uses a lanthanide donor and a delayed reading to cut background.)
For the sequence GUCACAGUACCCAAAAUGUTT against Olfr979, the z-score is -2.42 (active).

For the sequence GCACUGUGACGAUACAAGATT against Asb1, the z-score is -1.17 (inactive).

With GGUUUCGAGAAAACAACAATT against Miip, the z-score is 0.566 (inactive).

On to CCUGGUGCCUUUAUCUACCTT against Ctxn1, for which the z-score is 0.907 (inactive).

In the case of GGCAUUGAAUUACUUACAUTT against Slk, the z-score was 2.46 (active).

Turning to GGAAGACUUGUUCAACUGGTT against Grwd1, the z-score was -0.88 (inactive).

GCUGUCCUGCCGUAAUAGATT against Oma1: the z-score is -0.619 (inactive).

Consider CCUACAACGAACGGGAGAATT against Dpm1, for which the z-score is 0.408 (inactive).

On to GGUAUCAAGGUGAAGUUGATT against Septin1, for which the z-score is 0.776 (inactive).

In the case of GGGAGGACAGUCAUUGGUUTT against Phldb1, the z-score is -1.84 (inactive).

CCAGGAUUGAUUUAGAAAATT against BC107364: the z-score was 1.29 (inactive).

Consider GGUUCAACUUCACACUGAGTT against Mettl22, for which the z-score is 1.08 (inactive).

With GGAAAGAUCACUCUUGCAUTT against Pon1, the z-score was -0.58 (inactive).

For the sequence GCAUGAAAAGGUAUUACUCTT against Exoc6, the z-score was 0.734 (inactive).

With GGAAAUCAGAAGAAGAACATT against Hars, the z-score is 2.67 (active).

As to CCUACUAAACUCAGUCUUUTT against Kap, the z-score is 1.08 (inactive).

In the case of GGUUUGAAGAUGAUGCCUCTT against Nfkbil1, the z-score is -0.848 (inactive).

Consider GCAAAGAGGCCUAAUUGAATT against B2m, for which the z-score is 1.16 (inactive).

For the sequence GCGGGAGCUUAGCUUUUAUTT against G6pc3, the z-score was 3.33 (active).

For GGAACCUAGAGAAAAAGAATT against Iyd, the z-score was -1.18 (inactive).

Take GGAUUAAUCAAACUGAGAGTT against Lrrtm2: the z-score is -1.24 (inactive).

Regarding GCAAGCAGACUUGUCCUUCTT against Hnrnpc, the z-score was -0.155 (inactive).

With GCCCAAAGGUCAAGGAUAUTT against Rptn, the z-score was -0.036 (inactive).

Take GCUAAAGAAAAGUGGAGACTT against Pbdc1: the z-score was 0.165 (inactive).

CGACAGAGGAAAACAUAAATT against St13: the z-score is -2.55 (active).

On to CCGGAAGAGCUUGCUUUAUTT against Sgpp2, for which the z-score was 1.19 (inactive).

For GCUUAACUAGUAUCCUAUGTT against Tas2r135, the z-score was -0.228 (inactive).

With GGGUUUGAACUGGUGAUUGTT against Cenpp, the z-score was -0.525 (inactive).

Regarding GCUCAUCGUGUUUUCAACCTT against Cbr3, the z-score was -0.034 (inactive).

Take GGAGAUCUUCAAUAUGUUATT against Supt6: the z-score was -2.25 (active).

Take CCCAUGAACCUUAUUUGAATT against Ino80c: the z-score is -0.268 (inactive).

Consider GCAUUACCAAAAGCAGUCUTT against Lyn, for which the z-score was -1.46 (inactive).

For GGUUUCUGUUUUGUCACACTT against Slc22a13b, the z-score is -0.535 (inactive).

Consider GGUGCUCCUAUCCUGUUCATT against Lhfp, for which the z-score was -0.331 (inactive).

On to GAUCUUAGCUGUGUGUGUGTT against Pf4, for which the z-score was -2.57 (active).

Turning to CGGAGGUGGCUAUAAAAAUTT against Sik2, the z-score is 0.0967 (inactive).

Regarding CCUGAACGUGAGUGGAGAATT against Man1c1, the z-score is -0.8 (inactive).

Take GGCUGUGCUCCUUGUUAGUTT against Olfr1143: the z-score is -0.083 (inactive).

For GGAAUUCCCAUUGGAAGAATT against Vmn1r232, the z-score was 0.0956 (inactive).

Take GGUGUUAUCUGCAUCAUCATT against Cyp4f15: the z-score was -1.42 (inactive).

As to GGACUGAUUGUUUUAUGCUTT against Gdap10, the z-score is -1.06 (inactive).

In the case of GGACAACCUUUACUUCUCUTT against Rhox9, the z-score is -2.78 (active).

With GCUGAAGUCUCUUCAAUGCTT against Trappc6b, the z-score was -0.71 (inactive).

CCACAUACUCUAAUGAAGUTT against Casp1: the z-score was 0.176 (inactive).

Turning to GACAAGGCUUCAUAAAAAGTT against Qrich1, the z-score was -0.312 (inactive).

Take CCGUUUUGAACCAUAAAAATT against Zfp7: the z-score is -0.873 (inactive).

Regarding GGAACAAACCAAGUUCACATT against Kcnip2, the z-score is -0.66 (inactive).

In the case of UAUUGUCACCGUCUUAGGCTT against Olfr1028, the z-score is -2.84 (active).

For GGUUUGAAUGAAUUCAAGGTT against 6030452D12Rik, the z-score was 0.785 (inactive).

On to GCCUGUUCUAUGUUACUGGTT against Olfr320, for which the z-score is -1.99 (inactive).

For the sequence GGCACCGCUAUUCAGAAUUTT against Fgf23, the z-score was 0.755 (inactive).

For the sequence GGUAUUCGUGGAGUGGAGATT against Pdcd2l, the z-score was 0.0458 (inactive).

On to GCUGUGAAAACGCAGUUACTT against Ccser2, for which the z-score was 1.77 (inactive).

Consider GGUAGUGGAGCUGAAUGUUTT against Kctd8, for which the z-score is 0.113 (inactive).

Regarding GGAACUAAAUGUGAAACAUTT against Ift52, the z-score is -2.07 (active).

GGCCUAUCUUCUUUACAUATT against Ctbs: the z-score is 0.348 (inactive).

As to GGAUUUGCCUUAAAAAAUCTT against Dock4, the z-score is -0.0352 (inactive).

On to CGUGGACUAAAAGUUUUCATT against Mmp12, for which the z-score is 3.63 (active).

GGCUAUGCAGAUGGUACCUTT against Vil1: the z-score is 0.871 (inactive).

With CGAAGUGAAGAUUUACAGCTT against Nol10, the z-score was -0.106 (inactive).

As for CCCAGUUGCUAUGCUUGACTT against Defb37, the z-score is 1.68 (inactive).

As for GGAAAGAGAAAAACAACCATT against Cngb3, the z-score is -0.522 (inactive).

With CGACCUACUCUACAGCAAATT against Brinp3, the z-score is 2.6 (active).

On to GGUCCAUAACUUGUGUGCUTT against 3300002I08Rik, for which the z-score was -0.462 (inactive).

As for GCUUCAUCCUAGCGGUUUGTT against Dad1, the z-score was -0.899 (inactive).

As to GCCACGGGUAUAUCUAUAGTT against Tigd4, the z-score is -0.296 (inactive).

With GGGUUGCCACAUGUUAUAUTT against Smad2, the z-score is -0.0821 (inactive).

With GGGCAUUGCCAGGAAUUAUTT against Lrp1b, the z-score is 1.31 (inactive).

For the sequence GCCUGAAUUUGUAAGCAGUTT against Fgf1, the z-score is 0.0666 (inactive).
